About 2,000 (36%) of roughly 5,500 compounds were called active. Roughly 18% stayed inconclusive and do not appear here. No stated cut-off is given here; in the data, active means normalized growth mostly below about 0.91 (no sharp cut-off); inconclusive means no clear call, values can overlap the other calls; inactive means mostly above about 0.92. Some of the results follow.
Assay: chemical genetic growth profiling, strain panel (AID 1159580);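 further: tested at 20 µM; growth read once vehicle control cultures reached saturation at 30 °C; 1 = growth at the plate median or of vehicle wells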
Conditions: growth OD

Measured: normalized growth

COc1ccccc1N=C(N)SCc1ccccc1
inactive: S. cerevisiae deletion strains, locus YAL013W, strain DEP1, stronger effect = lower value 1.01 | S. cerevisiae deletion strains, locus YBR229C, strain ROT2, stronger effect = lower value 1.01 | S. cerevisiae deletion strains, locus YCL061C, strain MRC1, stronger effect = lower value 1.01 | S. cerevisiae deletion strains, locus YDL101C, strain DUN1, stronger effect = lower value 1 | S. cerevisiae deletion strains, locus YDR150W, strain NUM1, stronger effect = lower value 0.923 | S. cerevisiae deletion strains, locus YEL061C, strain CIN8, stronger effect = lower value 1 | S. cerevisiae deletion strains, locus YGR078C, strain PAC10, stronger effect = lower value 1.01 | S. cerevisiae deletion strains, locus YHR030C, strain SLT2, stronger effect = lower value 1.03 | S. cerevisiae deletion strains, locus YHR087W, strain rtc3, stronger effect = lower value 1.01 | S. cerevisiae deletion strains, locus YJL187C, strain SWE1, stronger effect = lower value 1.01 | S. cerevisiae deletion strains, locus YJR043C, strain POL32, stronger effect = lower value 1.01 | S. cerevisiae deletion strains, locus YJR075W, strain HOC1, stronger effect = lower value 1.01 | S. cerevisiae deletion strains, locus YKL190W, strain CNB1, stronger effect = lower value 1.01 | S. cerevisiae deletion strains, locus YLR039C, strain RIC1, stronger effect = lower value 1.02 | S. cerevisiae deletion strains, locus YLR058C, strain SHM2 (second series), stronger effect = lower value 1.01 | S. cerevisiae deletion strains, locus YLR085C, strain ARP6, stronger effect = lower value 1.03 | S. cerevisiae deletion strains, locus YLR262C, strain YPT6, stronger effect = lower value 0.999 | S. cerevisiae deletion strains, locus YML094W, strain GIM5, stronger effect = lower value 0.988 | S. cerevisiae deletion strains, locus YMR219W, strain ESC1, stronger effect = lower value 1.01 | S. cerevisiae deletion strains, locus YMR263W, strain SAP30, stronger effect = lower value 1.01 | S. cerevisiae deletion strains, locus YMR307W, strain GAS1, stronger effect = lower value 1.06 | S. cerevisiae deletion strains, locus YNL128W, strain TEP1, stronger effect = lower value 1.01 | S. cerevisiae deletion strains, locus YNL153C, strain GIM3, stronger effect = lower value 1 | S. cerevisiae deletion strains, locus YNL298W, strain CLA4 (second series), stronger effect = lower value 0.998 | S. cerevisiae deletion strains, locus YNL322C, strain KRE1, stronger effect = lower value 1.01 | S. cerevisiae deletion strains, locus YNR030W, strain Alg12, stronger effect = lower value 1.02 | S. cerevisiae deletion strains, locus YPL055C, strain LGE1, stronger effect = lower value 0.928 | S. cerevisiae deletion strains, locus YPL241C, strain CIN2, stronger effect = lower value 0.994 | S. cerevisiae deletion strains, locus YPR135W, strain CTF4, stronger effect = lower value 0.962 | S. cerevisiae strains, strain wild type, stronger effect = lower value 1.01

From PubChem BioAssay AID1159580 (chemical genetic matrix, 2015)
